# The supplement of paper PMC6555819
# Legend:
# Test in all cases: PBM binding z-score (relative to random genomic background probes); higher = stronger binding; sequences stand for … in GC…GCGATTGACAGCGTAGAATGAAGG
# [1] = system: FXR:RXRa (NR concentration 270 nM, RXRa partner concentration 90 nM)
# Method in brief: (§1)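 Each nuclear receptor dimer, without ligand, was incubated for 1 h on custom Agilent 4×180K protein-binding microarrays. Binding was detected with antibodies against each partner (one per run), and scanned fluorescence was regression-normalized. The binding z-scores are referenced to random human genomic background probes.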
# [2] = system: LXRa:RXRa (NR concentration 270 nM, RXRa partner concentration 90 nM)
# Method in brief: as §1
# [3] = system: LXRa homodimer (NR concentration 270 nM)
# Method in brief: as §1
# [4] = system: LXRb:RXRa (NR concentration 270 nM, RXRa partner concentration 90 nM)
# Method in brief: as §1
# [5] = system: LXRb homodimer (NR concentration 270 nM)
# Method in brief: as §1
# [6] = system: PPARa:RXRa (NR concentration 270 nM, RXRa partner concentration 90 nM)
# Method in brief: as §1
# [7] = system: PPARg:RXRa (NR concentration 180 nM, RXRa partner concentration 90 nM)
# Method in brief: as §1
# [8] = system: PPARg:RXRa 270nM:90nM, anti-RXR (NR concentration 270 nM, RXRa partner concentration 90 nM)
# Method in brief: as §1
# [9] = system: PPARg:RXRa 30nM:10nM, anti-RXR (NR concentration 30 nM, RXRa partner concentration 10 nM)
# Method in brief: as §1
# [10] = system: PPARg:RXRa 90nM:30nM, anti-RXR (NR concentration 90 nM, RXRa partner concentration 30 nM)
# Method in brief: as §1
Sequence,PBM binding z-score [1],PBM binding z-score [2],PBM binding z-score [3],PBM binding z-score [4],PBM binding z-score [5],PBM binding z-score [6],PBM binding z-score [7],PBM binding z-score [8],PBM binding z-score [9],PBM binding z-score [10]
TCGAGTAGGTTACCAATGGGTCATTCAGCTTTCT,1.16,3.38,0.134,2.15,-0.601,2.66,0.754,1.91,1.5,1.72
CCGACTGGGGCATAAGGTTACCCTAAGCCAGCCC,0.368,0.99,-0.135,0.439,-1.18,1.6,1.95,3.02,0.838,2.09
CGAACTAGGTCAAGGACAGTTAATCTCCGCACGC,3.29,2.36,0.153,1.58,-0.0529,4.46,7.29,6.38,3.78,5.73
TGAATGAGGTTAAAGATCAGGGAGCGTGGCGTCG,2.85,2.34,-0.379,1.14,0.0684,4.39,5.63,5.88,5.47,6.49
ACAATGAGGTTACCAAAGATCAGGGAAACGCTTG,1.97,6.4,0.286,3.25,0.572,3.26,2.36,2.11,0.698,1.61
CCTGCTAGGTGAATGGTCAGCTAAAGCAGCTCGC,-0.48,-0.375,-0.807,-0.625,-0.989,1.25,2.89,4.11,2.1,3.81
GCAGCTAGGTCAACTGATGGTCAGCTAAAGCTCG,3.76,2.29,-0.24,1.56,-0.578,3.37,2.48,3.01,0.457,1.89
ATATGTAGGTTACATCCAGGTCATTCAGGCTATG,2.67,4.56,3.72,3.08,0.989,4.38,5.7,4.88,2.67,4.04
ACTATTAGTTGAGACGAGGGAAACCGATAGGTTG,0.194,0.0182,-0.36,-0.399,-0.0748,-0.349,0.531,-0.165,0.215,0.291
TCATATAGATAATACAGGTGAAAGTCGGCATCTA,1.28,0.946,0.247,1.08,0.215,1.53,1.36,2.47,4.31,3.51
CTTGCTAGGTCATGGTCAGCTAATCTACAGTATG,3.63,2.86,0.466,1.66,-0.00744,3.61,3.05,3.54,1.34,2.35
CGTCCAAGGTCAAACGTCAGTGAAGAGATGACGG,7.81,5.85,1.39,4.54,1.77,6.06,5.95,6.15,3.64,5.2
ATATGTAGGATAAGGGTCATTCAGGTTGGTTCGC,3.71,4.09,2.42,3.73,1.19,5.39,9.65,8.92,10.3,10
AGAATGAGGTTAAGATAAGGGAAACAGAATACAT,2.28,2.29,0.217,1.88,0.218,3.48,2.73,2.29,0.99,1.69
ACTAGCAGGACAAGTTTGGGTCACTCAAACAAAG,0.14,0.146,-0.00824,0.621,-0.0447,1.36,0.27,0.0968,-0.0869,-0.0203
GGAACGAGGGCAAAGTTGAGAGCATCTGTCGACG,1.68,1.11,-0.49,1.03,-0.383,4.56,8.2,7.84,7.2,8.99
